beta cell repl – inducers of beta-cell replication in MIN6 cells | MIN6 cells proliferation, ATPlite luminescence, 48 h; cells starved in 0.2% serum; 100% = growth in 10% serum | proliferation, % at 10 µM | actives 0.29% (n = 330,000);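 active means compounds whose signal lies at least 3.5 SD above the mean of all wells on their plate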;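 further: 0% = DMSO-treated cells in low-serum medium and 100% = 10% serum control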
MPTP block – blocks calcium-induced mitochondrial swelling. actives 1.4% (n = 360,000). inhibition, % at 10 µM. AID 602449. isolated mouse mitochondria, Ca2+ swelling absorbance, 30 min;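 active means inhibition of 50% or more, scaled per plate between neutral and stimulator controls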;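 further: 0% = DMSO wells given calcium and 100% = 1 mM EGTA wells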
FAS TE block – inhibitors of human fatty acid synthase thioesterase domain; inhibition, % at 15 µM; recombinant FAS-TE, OMFH fluorogenic substrate, fluorescence endpoint; actives 0.67% (n = 360,000); P49327;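 active means compounds whose normalised, plate-corrected inhibition of enzyme fluorescence in the single-dose primary screen is 50% or more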;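 further: 0% = DMSO with enzyme and 100% = substrate without enzyme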
p-CIP stab down – p/CIP protein destabilization; decrease of EGFP signal, % at 10 µM; F442A p/CIP-EGFP cells, EGFP fluorescence, 16 h; actives 0.01% (n = 290,000);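 active means EGFP signal decrease of at least 30% at 10 µM or well 3 SD below plate mean, unless failing retest; inactive means the rest, including hits failing retest or dose response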
NR3A LBD binder – modulates the human NR3A ligand-binding domain | NR3A LBD differential scanning fluorimetry, Tm shift; 0% = protein alone, 100% = glycine-bound protein | Tm shift relative to glycine control, % at 25 µM | actives 2.5% (n = 340,000);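 active means melting temperature shift of at least 10% of the positive control shift, at one fixed dose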
MPTP counter – membrane potential counter-screen of mitochondrial pore inhibitors | shares compounds with MPTP block | isolated mitochondria, Rhodamine 123 fluorescence | actives 78% (n = 5,000) | inhibition, % at 10 µM; in the data active means inhibition above about 22%;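 further: 0% = DMSO vehicle and 100% = positive control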
MPTP abs DR – MPTP inhibition, dose response swelling confirmation; actives 58% (n = 780); IC50, µM; shares compounds with MPTP block; isolated mitochondria swelling, absorbance; in the data active means IC50 below about 20 µM
MPTP counter DR – counter-screen for mitochondrial permeability transition pore inhibitors, dose response | shares compounds with MPTP block | isolated mitochondria counterscreen, fluorescence read-out | IC50, µM | actives 49% (n = 780); in the data active means IC50 below about 80 µM
Numbers without * were called inactive; i = inactive; x = no result shown. A selection: hits, their analogues and other compounds. The true share with any hit is near 4.1%.

SMILES | beta cell repl | MPTP block | FAS TE block | p-CIP stab down | NR3A LBD binder | MPTP counter | others
CC1Sc2ccc(S(=O)(=O)N3CCC(C(=O)Nc4cccc(Cl)c4)CC3)cc2NC1=O (stereo not given) | -7 | 78* | 10 | -2 | 5 | 85*
COc1ccc(CN2C[C@@H](CO)O[C@@H](n3cnc4c(NCc5ccco5)ncnc43)C2)cc1 | x | -1 | -6 | x | x | x
COc1ccc(C(=O)N(C)Cc2ccccn2)cc1OC1CCN(C(C)C)CC1 | 0 | 2 | -3 | 2 | 0 | x
CCN1/C(=C/c2cc[n+](C)cc2)C=Cc2cc(C)ccc21 | x | 67* | -3 | -17 | -1 | 70*
Cc1nnsc1-c1onc(C)c1C(=O)Nc1cc(Cl)cc(Cl)c1 | -4 | 84* | 45 | 6 | 7 | 79*
C=CCNC(=S)NNC(=O)CSc1nc2ccccc2s1 | -2 | 2 | -4 | 4 | 2 | x
COc1ccc(NC(=S)Nc2ccc3nsnc3c2)cc1 | -4 | 60* | 1 | 2 | 24* | 78*
CCOC(=O)c1sc(=S)n(C)c1NC(=O)c1ccc(C(C)(C)C)cc1 | -3 | 75* | 31 | 6 | 5 | 88*
CC(CCc1ccccc1)NC(=O)CCC(=O)N1CCC(C(=O)O)CC1 (stereo not given) | -1 | 0 | -7 | 6 | -1 | x
O=C(Nc1nc2c(s1)CCCC2)c1nn(Cc2ccccc2)c(=O)c2ccccc12 | -4 | 59* | 13 | 2 | 2 | -5 | MPTP abs DR=>100;MPTP counter DR=>80
CC(C)c1ccc(S(=O)(=O)Nc2ccc(SC(F)F)cc2)cc1 | 0 | 72* | 33 | -1 | 13* | 83*
COc1ccc(C(=O)Nc2ccc(-c3cn4ccsc4n3)cc2)cc1S(=O)(=O)N1CCOCC1 | -3 | 58* | 11 | -6 | 27* | 9 | MPTP abs DR=>100;MPTP counter DR=>80
CCOC(=O)c1c(CNCCN(CC)CC)n(C)c2cc(Br)c(OC)cc12 | -1 | 74* | -13 | -2 | -1 | -14 | MPTP abs DR=i;MPTP counter DR=>80
O=C(c1cc([N+](=O)[O-])ccc1N1CCOCC1)N1CCN(c2ccccc2)CC1 | -5 | 0 | 49 | -26 | x | x
O=C(CSc1ncnc2c1cnn2-c1ccccc1)Nc1ccc2c(c1)OCO2 | -3 | 67* | -4 | 10 | 1 | 9 | MPTP abs DR=5.2*;MPTP counter DR=6.4*
CCN1C[C@@H]2[C@@H]3C(=O)N(Cc4ccccc4)C(=O)[C@@H]3[C@](CC)(C(=O)OC)N2C1=NCc1ccccc1 | x | -2 | -9 | x | 2 | x
Cc1ccc(NC(=O)c2c(C(F)(F)F)nn(C)c2SCc2cccc(C(F)(F)F)c2)cc1C | -6 | 68* | 14 | -14 | -1 | 83*
CCOc1ccc(NC(=O)Cn2cc(C(=O)C3CC3)c3ccccc32)cc1 | -2 | 2 | -3 | -5 | -13 | x
Cc1ccc(C(=O)Nc2nc(C(N)C(C)C)cs2)cc1 (stereo not given) | x | 3 | -9 | x | x | x
COc1ccccc1N(C(C)=O)C1=C(Cl)C(=O)c2ccccc2C1=O | x | 51* | 24 | x | x | 95*
Cc1cc(C)nc(Nc2nc(C(N)Cc3ccc(Cl)cc3)cs2)n1 (stereo not given) | x | 3 | -6 | x | x | x
c1ccc(Cn2ncc3c(N4CCN(c5ccccc5)CC4)ncnc32)cc1 | x | 3 | 12 | x | x | x
CCOC(=O)c1sc(NC(=O)Nc2ccc(F)cc2)nc1C | 0 | 73* | -8 | -14 | 0 | 84*
COc1ccc(-n2c(SCCNCCO)nc3sc4c(c3c2=O)CCCC4)cc1 | -2 | 76* | 1 | -7 | 1 | -20 | MPTP abs DR=8.3*;MPTP counter DR=>80
CCN1CCC(CNCc2cn(-c3ccc(OC)cc3)nc2-c2ccccc2Cl)C1 (stereo not given) | -5 | 84* | -6 | 6 | 1 | -13 | MPTP abs DR=9.1*;MPTP counter DR=>80
SMILES | beta cell repl | MPTP block | FAS TE block | p-CIP stab down | NR3A LBD binder | MPTP counter | others
CCOc1ccccc1/C=N/n1c(C2CCCCC2)n[nH]c1=S | 1 | 0 | 9 | 12 | 1 | x
C=CCC1(CC=C)CCCN1C(=O)c1cc(COc2ccc(C)nc2)on1 | -5 | 99* | 0 | -15 | 2 | 90*
O=C(COC(=O)Cc1c[nH]c2ccccc12)Nc1ccccc1 | 0 | 0 | -1 | 16 | -1 | x
CCN1CCN(C(=O)c2cc(COc3ccc(C(C)=O)cc3OC)on2)CC1 | 4 | -3 | -6 | 4 | -1 | x
N#Cc1ccc(NC(=O)Nc2cccc(C#N)c2)cc1 | x | 72* | 9 | 3 | 26* | 100*
Cc1ccc(NC(=O)COc2ccc(C(=O)c3ccccc3)cc2)c(O)c1 | -7 | 82* | -2 | 8 | -3 | 97*
CCN(c1ccccc1)S(=O)(=O)c1cc(C(=O)NCC(c2ccc(OC)cc2)N(C)C)ccc1C (stereo not given) | x | -2 | 15 | x | -1 | x
Cc1nc(SCc2nc3ccc(C(F)(F)F)cc3[nH]2)c2oc3ccccc3c2n1 | -6 | 50* | 8 | x | 5 | 89*
Cc1ccc(NC(=O)COC(=O)C2(c3ccc(Cl)cc3)CCCC2)cc1 | 0 | 78* | 31 | 1 | 2 | 82*
COc1ccc(C2C(C(=O)Nc3ccccc3)=C(C)N=C3SCC(=O)N32)cc1 (stereo not given) | -2 | -4 | -32 | 8 | 1 | x
Cc1onc(-c2ccccc2)c1C(=O)OCC(=O)Nc1ccc(OC(F)(F)F)cc1 | -8 | 86* | 36 | x | 12* | 91*
Oc1csc(Cc2nc(-c3ccc(Br)cc3)cs2)n1 | -1 | 2 | 2 | -4 | 3 | x
COc1ccc(NC(=S)NC(NC(=O)c2cccc(C)c2)C(Cl)(Cl)Cl)c([N+](=O)[O-])c1 (stereo not given) | -3 | 71* | 15 | -12 | 10* | 64*
Nc1nc(SCc2ccc(Br)cc2)c2ncn(C3OC(CO)C(O)C3O)c2n1 (stereo not given) | x | 0 | -4 | x | 2 | x
CCOC(=O)/C(C#N)=C1/C=C(C)NC(c2ccccc2O)=N1 | -6 | 94* | 1 | -8 | 14* | 89*
CCc1nnc(NS(=O)(=O)c2ccc(NC(=S)NC(=O)/C=C/c3ccc(F)cc3)cc2)s1 | -1 | 53* | 2 | -2 | 8 | 40*
CCOC(=O)Cc1cc(-c2ccccc2)nc2ccc3ccccc3c12 | -1 | 1 | 25 | -4 | -13 | x
O=C(COc1cc(F)ccc1[N+](=O)[O-])NCCN1C(=O)CSC1=O | 0 | 0 | -9 | x | 3 | x
CN1Cc2sc(NC(=S)NC(=O)c3ccccc3)c(C#N)c2CC1(C)C | -4 | x | x | -28 | 1 | x
